Screening results (PubChem BioAssay)
An excerpt weighted towards active compounds, which were near 13% of everything screened.
CHOP inhibitor: blocks CHOP induction under ER stress; CHO-K1 CHOP-promoter luciferase, tunicamycin-induced, 15-18 h; inhibition, % at 10 µM; 220,000 compounds, 3.8% hits;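 active = compounds that reduced the stress-induced luciferase reporter signal by more than about 70% of percent inhibition, limit read from the data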;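 note: 0% = tunicamycin plus vehicle and 100% = wells without tunicamycin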
WT yeast gro inh: growth inhibition of WT yeast, mitochondrial fusion screen | mitochondrial fusion phenotypic screen, WT strain | inhibition, % at 10 µM | 190,000 compounds, 2.1% hits | AID 1362; in the data active = inhibition above about 58%; tested in S. cerevisiae
L major viab: Leishmania major promastigote growth inhibition. AID 1063. inhibition, % at 10 µM. 200,000 compounds, 9% hits. Leishmania major promastigotes, resazurin fluorescence viability; in the data active = inhibition above about 50%;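 note: promastigotes grown with compound for 44 hours at 28 °C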
RAM inhibit: inhibitors of the yeast RAM network; inhibition, % at 50 µM; S. cerevisiae dse1pr::URA3 reporter, 5-FOA growth OD615, 2 d; analog-sensitive cbk1-as2 kinase mutant strain; 190,000 compounds, 1.8% hits; AID 868;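 active = inhibition above a set limit, 3 SD over mean compound inhibition, cut at about 8.4% in these data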;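 note: 0% = DMSO-only wells with no growth and 100% = 10 µM 1-NA-PP1 full growth; inhibition rescues growth on 5-FOA so higher OD means more RAM inhibition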
* hit, by the source's call; / = no result shown.

SMILES	CHOP inhibitor	WT yeast gro inh	L major viab	RAM inhibit
Cc1cc(C)nc(/N=C(\N)Nc2ccc(F)c([N+](=O)[O-])c2)n1	15.1	2.9	34.5	-0.8
CCn1cc(CN2CCc3c([nH]c4ccccc34)C2c2ccc(F)c(OC)c2)c(C)n1 (stereo unspecified)	70.3*	17.7	42.2	-0.5
COc1ccccc1NC(=S)N(Cc1ccco1)Cc1cc2cc(C)c(C)cc2[nH]c1=O	-38.4	9.3	36.5	9.5*
Cc1cc(C)c(OCC(=O)N/N=C/c2ccc3c(c2)OCO3)c(C)c1	72.6*	9.6	38.9	1.1
O=C(CSc1nnc(-c2cccs2)o1)N1CCc2ccccc21	24.0	-7.9	1.6	3.8
COc1ccc(NC(=O)COC(=O)/C=C/c2ccc(OC)c(S(=O)(=O)N3CCOCC3)c2)cc1	-7.6	-22.9	57.1*	-0.3
COc1cc(/C=N/n2c(-c3ccc4c(c3)NC(=O)CO4)csc2=Nc2cccc(C)c2)ccc1O	41.1	29.9	91.6*	6.6
CS(=O)(=O)c1nsc2nc(=O)c(/C=C3\C=Nc4ccccc43)c(N)n12	-4.4	-2.4	-1.4	9.9*
CCOC(=O)c1ccc(N2CCCCC2)c(NS(=O)(=O)c2cccc(C(F)(F)F)c2)c1	-1.0	/	/	/
C#CCn1c(=NC(=O)c2ccc(Cl)s2)sc2cccc(OC)c21	79.3*	20.5	2.1	4.8
CCc1ccc(N2C(=O)Nc3ccccc3C2(O)C(=O)N2CCN(c3ccccn3)CC2)cc1 (stereo unspecified)	-1.6	13.1	68.6*	0.9
Cc1nn(-c2ccccc2)c(N)c1C1(O)C(=O)N(C(C)C)c2ccccc21 (stereo unspecified)	19.9	4.8	-6.7	2.6
Cn1cc(CN2CCC(O)CC2)c(-c2ccc(Oc3ccccc3)cc2)n1	-2.1	8.5	81.0*	3.1
CCN(CC)CCNC(=O)c1ccc(N2CCCCC2)c(NS(=O)(=O)c2ccc(C)cc2)c1	72.2*	16.3	100.5*	0.0
COc1cccc(/C=C/C(=O)N2CCN(c3n[nH]c(=O)[nH]c3=O)CC2)c1OC	-4.1	14.7	1.6	0.0
CCn1c(CNC(=O)Cc2ccc(OC)cc2)nnc1SCC(=O)Nc1ccc(C(=O)O)cc1	5.9	12.9	-1.6	8.8*
CS(=O)(=O)c1ccc(C(=O)OCC(=O)NC2CCS(=O)(=O)C2)cc1[N+](=O)[O-] (stereo unspecified)	12.6	-12.0	0.3	2.1
O=C(CSc1n[nH]c(=O)[nH]c1=O)N/N=C/c1ccccc1O	8.9	-6.0	99.7*	2.5
COc1ccc(-c2c[n+]3c(n2-c2ccccc2)CCCCC3)cc1	-9.7	-1.4	99.3*	0.6
COc1ccc(C(CC(=O)c2ccccc2)C2CCCCC2=O)cc1 (stereo unspecified)	57.6	17.9	6.7	6.2
CCOc1ccc(OCC)c(NC(=O)Nc2ccc3c(c2)N(C)C(=O)CS3)c1	57.7	49.8	66.9*	3.4
Fc1ccc(NC(=S)N2CCc3ccccc3C2)c(F)c1	7.5	20.2	10.9	-0.1
O=C1CC(C(=O)Nc2ccc(Cl)cc2)S/C(=N\N=C\c2ccco2)N1 (stereo unspecified)	5.3	/	/	/
Fc1cccc(NC(=S)NCCCN2CCOCC2)c1	16.7	-1.4	72.3*	1.5
CCOc1ncccc1C(=O)OCc1cccc([N+](=O)[O-])c1	13.6	-2.9	9.4	5.0
SMILES	CHOP inhibitor	WT yeast gro inh	L major viab	RAM inhibit
CCCCCCOC1(c2ccccc2)OC(=O)c2ccccc21 (stereo unspecified)	56.9	63.4*	-3.6	0.6
O=C(N/N=C/c1ccccn1)c1cc(-c2cccc3ccccc23)n[nH]1	12.1	-15.0	72.7*	2.8
CCOC(=O)c1ccc(N2NC(=O)/C(=C/c3ccc(OC(=O)c4ccco4)c(OC)c3)C2=O)cc1	-7.5	15.6	60.7*	2.2
CC1CN=C(N(C(=S)Nc2ccccc2)c2cccc(C(F)(F)F)c2)S1 (stereo unspecified)	2.1	/	/	/
Cc1ccc(NCC(=O)N/N=C\c2ccc[nH]2)cc1	-0.3	/	/	/
CCc1ccc(Nc2nc(N)nc(CSc3nc4ccccc4s3)n2)cc1	72.9*	72.2*	3.1	6.5
COc1ccc(C2C(C#N)=C(N)Oc3n[nH]c(C)c32)cc1Cn1nc(C)c([N+](=O)[O-])c1C (stereo unspecified)	24.6	-3.0	6.4	2.0
CN(C)CCCNC(=O)c1ccc(-c2nc(-c3ccc(Cl)cc3)cs2)cc1	-64.9	91.4	100.5*	-0.4
C/C(=N\Nc1ccc(F)cc1F)c1ccc(Br)s1	71.3*	-2.0	-3.7	-1.3
Cc1ccc(N/C=C/C(=O)c2cccs2)cc1	21.9	-6.9	-3.8	2.3
O=[N+]([O-])c1cc(C(F)(F)F)ccc1NCCc1c[nH]c2ccc(O)cc12	65.3	78.5*	3.0	-1.8
CCOC(=O)C1CCC(CN(Cc2ccccc2)S(=O)(=O)c2ccc([N+](=O)[O-])cc2)CC1 (stereo unspecified)	20.9	71.5*	22.1	3.3
COC(=O)Cc1[nH]nc2c1C(c1ccc(O)c(OC)c1)C(C#N)=C(N)O2 (stereo unspecified)	-2.7	/	/	/
CCN1C(=O)/C(=C2\SC(=S)N(CCCOC)C2=O)c2ccccc21	-11.2	5.9	-2.0	9.5*
CCCNC(=O)NS(=O)(=O)c1ccc(Cl)cc1	4.4	3.1	-4.5	0.3
O=C(CSc1nnc(-c2ccccc2F)n1C1CC1)Nc1cccnc1Cl	23.3	-22.3	-9.9	0.9
O=C(Nc1ccc(Cc2ccncc2)cc1)C1CCC(N2C(=O)C3C4C=CC(C4)C3C2=O)CC1 (stereo unspecified)	1.7	-22.9	62.3*	-0.5
O=C(NCc1nnc(SCc2ccc(C(F)(F)F)cc2)n1-c1ccccc1)C12CC3CC(CC(C3)C1)C2	61.1	71.8*	2.6	2.8
CCOC(=O)c1ccccc1NC(=O)COc1ccccc1	84.5*	7.2	-0.2	1.3
CCSc1ncc(/C=N/Nc2ccc(F)cc2)n1C	22.9	53.0	68.7*	-0.8
CNC(=O)Nc1ccccc1C(=O)Nc1ccccc1	2.1	/	/	/
CCN1CCN(C(=O)c2ccc(Sc3ccccc3Cl)c([N+](=O)[O-])c2)CC1	38.6	-14.4	88.7*	0.4
COc1ccc(/C=N/N=C2\SC(CC(=O)O)C(=O)N2c2ccccc2)c(OC)c1 (stereo unspecified)	17.4	2.7	-6.2	7.3
CCO[C@@H]1OC(C(=O)N2CCN(Cc3ccc4c(c3)OCO4)CC2)=C[C@H](c2ccc3c(c2)OCO3)[C@H]1CCCO	0.7	3.5	-0.6	1.9
COc1cccc(C(=O)C2=NN(C(C)=O)CC2c2ccco2)c1 (stereo unspecified)	9.4	-5.9	25.9	0.3
SMILES	CHOP inhibitor	WT yeast gro inh	L major viab	RAM inhibit
Cc1ccc2oc(=O)c3cnn(CC(=O)N(CCN(C)C)Cc4ccco4)c3c2c1	27.0	1.8	16.2	2.3
O=c1onc(-c2cccnc2)n1-c1ccccc1F	5.0	/	/	/
N#C[C@H]1[C@H](c2ccccc2)[C@](C#N)(C(=O)c2ccccc2)[C@@H]2C=Cc3ccccc3N21	-13.6	63.1*	47.8	4.1
Cn1c(N)c(S(=O)(=O)c2ccc(Br)cc2)c2nc3ccccc3nc21	39.0	-12.4	75.0*	9.7*
Nc1ccc(Oc2ccc3nc(-c4ccccc4)c(-c4ccc([N+](=O)[O-])cc4)nc3c2)cc1	-15.5	25.2	39.5	4.8
CC(C)(C)C(=O)OCCNc1nc(-c2ccccc2)nc2ccccc12	9.2	46.4	53.7*	2.5
O=C(NCCO)C(=O)NCC1OCCCN1S(=O)(=O)c1cccs1 (stereo unspecified)	18.0	-10.7	55.7*	0.4
O=C(O)c1cccc(NC(=S)NC(=O)C(c2ccccc2)c2ccccc2)c1	-77.4	-5.7	-10.7	2.5
C=CCN1CCc2cc(O)c(O)cc2C(c2ccccc2)C1 (stereo unspecified)	95.2*	/	/	/
